About 2,000 (36%) of roughly 5,500 compounds were called active. About 18% were inconclusive and are not listed. Cut-off read from the data, not from the text of the source: active = normalized growth mostly below about 0.91 (no sharp cut-off); inconclusive = no clear call, values can overlap the other calls; inactive = mostly above about 0.92. The list shows a part of the results.
Test: chemical genetic growth profiling, strain panel (AID 1159580);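 note: tested at 20 µM; growth read once vehicle control cultures reached saturation at 30 °C; 1 = growth at the plate median or of vehicle wells; lower values mean less growth of the strain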
Conditions: growth OD

Measured: normalized growth

OC(c1cc(C(F)(F)F)nc2c(C(F)(F)F)cccc12)C1CCCCN1 (stereo not drawn)
inactive: S. cerevisiae deletion strains, locus YJR066W, strain TOR1, stronger effect = lower value 0.936 | S. cerevisiae deletion strains, locus YJR075W, strain HOC1, stronger effect = lower value 0.978 | S. cerevisiae deletion strains, locus YKL009W, strain mrt4, stronger effect = lower value 0.987 | S. cerevisiae deletion strains, locus YKL068W, stronger effect = lower value 0.99 | S. cerevisiae deletion strains, locus YKL085W, strain MDH1 (second series), stronger effect = lower value 0.989 | S. cerevisiae deletion strains, locus YKL085W, strain MDH1, stronger effect = lower value 0.989 | S. cerevisiae deletion strains, locus YKL160W, strain elf1, stronger effect = lower value 0.99 | S. cerevisiae deletion strains, locus YKL190W, strain CNB1, stronger effect = lower value 0.99 | S. cerevisiae deletion strains, locus YKR001C, strain vps1, stronger effect = lower value 1 | S. cerevisiae deletion strains, locus YKR026C, strain gcn3, stronger effect = lower value 1.01 | S. cerevisiae deletion strains, locus YKR091W, strain srl3, stronger effect = lower value 1 | S. cerevisiae deletion strains, locus YLL001W, strain dnm1, stronger effect = lower value 1 | S. cerevisiae deletion strains, locus YLL026W, stronger effect = lower value 1.01 | S. cerevisiae deletion strains, locus YLL041C, strain sdh2, stronger effect = lower value 1.02 | S. cerevisiae deletion strains, locus YLR027C, strain aat2, stronger effect = lower value 0.996 | S. cerevisiae deletion strains, locus YLR039C, strain RIC1, stronger effect = lower value 1.12 | S. cerevisiae deletion strains, locus YLR058C, strain SHM2, stronger effect = lower value 0.991 | S. cerevisiae deletion strains, locus YLR102C, strain apc9, stronger effect = lower value 0.991 | S. cerevisiae deletion strains, locus YLR113W, strain HOG1, stronger effect = lower value 0.93 | S. cerevisiae deletion strains, locus YLR221C, strain rsa3, stronger effect = lower value 1.02 | S. cerevisiae deletion strains, locus YLR258W, strain gsy2, stronger effect = lower value 1.01 | S. cerevisiae deletion strains, locus YLR262C, strain YPT6 (second series), stronger effect = lower value 1.11 | S. cerevisiae deletion strains, locus YLR262C, strain YPT6, stronger effect = lower value 1.15 | S. cerevisiae deletion strains, locus YLR268W, strain sec22, stronger effect = lower value 0.975 | S. cerevisiae deletion strains, locus YLR320W, strain mms22, stronger effect = lower value 1.01 | S. cerevisiae deletion strains, locus YLR330W, strain CHS5, stronger effect = lower value 0.992 | S. cerevisiae deletion strains, locus YLR342W, strain FKS1 (second series), stronger effect = lower value 0.962 | S. cerevisiae deletion strains, locus YLR342W, strain FKS1, stronger effect = lower value 1.01 | S. cerevisiae deletion strains, locus YLR357W, strain rsc2, stronger effect = lower value 1.09 | S. cerevisiae deletion strains, locus YLR370C, strain arc18, stronger effect = lower value 1 | S. cerevisiae deletion strains, locus YLR371W, strain rom2, stronger effect = lower value 0.988 | S. cerevisiae deletion strains, locus YLR384C, strain iki3, stronger effect = lower value 1.01 | S. cerevisiae deletion strains, locus YLR418C, strain cdc73, stronger effect = lower value 0.931 | S. cerevisiae deletion strains, locus YML016C, strain PPZ1, stronger effect = lower value 0.989 | S. cerevisiae deletion strains, locus YML032C, strain rad52, stronger effect = lower value 0.978 | S. cerevisiae deletion strains, locus YML120C, strain ndi1, stronger effect = lower value 1 | S. cerevisiae deletion strains, locus YML124C, strain tub3, stronger effect = lower value 0.99 | S. cerevisiae deletion strains, locus YMR058W, strain fet3, stronger effect = lower value 0.997 | S. cerevisiae deletion strains, locus YMR078C, strain ctf18, stronger effect = lower value 0.994 | S. cerevisiae deletion strains, locus YMR125W, strain sto1, stronger effect = lower value 1 | S. cerevisiae deletion strains, locus YMR129W, stronger effect = lower value 0.997 | S. cerevisiae deletion strains, locus YMR205C, strain PFK2, stronger effect = lower value 1.01 | S. cerevisiae deletion strains, locus YMR223W, strain ubp8, stronger effect = lower value 0.973 | S. cerevisiae deletion strains, locus YMR231W, strain pep5, stronger effect = lower value 1.01 | S. cerevisiae deletion strains, locus YMR307W, strain GAS1, stronger effect = lower value 0.869 | S. cerevisiae deletion strains, locus YNL067W, strain RPL9B, stronger effect = lower value 0.981 | S. cerevisiae deletion strains, locus YNL071W, strain lat1, stronger effect = lower value 1.02 | S. cerevisiae deletion strains, locus YNL183C, strain NPR1, stronger effect = lower value 0.93 | S. cerevisiae deletion strains, locus YNL209W, strain ssb2, stronger effect = lower value 0.996 | S. cerevisiae deletion strains, locus YNL233W, strain BNI4, stronger effect = lower value 0.959 | S. cerevisiae deletion strains, locus YNL248C, strain rpa49, stronger effect = lower value 0.999 | S. cerevisiae deletion strains, locus YNL250W, strain rad50, stronger effect = lower value 0.986 | S. cerevisiae deletion strains, locus YNL271C, strain bni1, stronger effect = lower value 0.985 | S. cerevisiae deletion strains, locus YNL298W, strain CLA4, stronger effect = lower value 0.995 | S. cerevisiae deletion strains, locus YNL307C, strain MCK1, stronger effect = lower value 0.992 | S. cerevisiae deletion strains, locus YNL322C, strain KRE1 (second series), stronger effect = lower value 0.988 | S. cerevisiae deletion strains, locus YNL322C, strain KRE1, stronger effect = lower value 0.987 | S. cerevisiae deletion strains, locus YNR049C, strain mso1, stronger effect = lower value 1.01 | S. cerevisiae deletion strains, locus YNR052C, strain pop2, stronger effect = lower value 0.99 | S. cerevisiae deletion strains, locus YOL006C, strain TOP1, stronger effect = lower value 0.993 | S. cerevisiae deletion strains, locus YOL012C, strain htz1 0.986 | S. cerevisiae deletion strains, locus YOL147C, strain pex11, stronger effect = lower value 1.01 | S. cerevisiae deletion strains, locus YOR001W, strain rrp6, stronger effect = lower value 0.999 | S. cerevisiae deletion strains, locus YOR061W, strain CKA2, stronger effect = lower value 0.991 | S. cerevisiae deletion strains, locus YOR069W, strain VPS5, stronger effect = lower value 0.997 | S. cerevisiae deletion strains, locus YOR070C, strain gyp1, stronger effect = lower value 1.01 | S. cerevisiae deletion strains, locus YOR080W, strain dia2, stronger effect = lower value 1.02 | S. cerevisiae deletion strains, locus YOR083W, strain WHI5, stronger effect = lower value 1.03 | S. cerevisiae deletion strains, locus YOR106W, strain vam3, stronger effect = lower value 1.02 | S. cerevisiae deletion strains, locus YOR136W, strain idh2, stronger effect = lower value 0.988 | S. cerevisiae deletion strains, locus YOR144C, strain elg1, stronger effect = lower value 0.991 | S. cerevisiae deletion strains, locus YOR184W, strain ser1, stronger effect = lower value 0.997 | S. cerevisiae deletion strains, locus YOR231W, strain MKK1, stronger effect = lower value 0.959 | S. cerevisiae deletion strains, locus YOR265W, strain rbl2, stronger effect = lower value 1 | S. cerevisiae deletion strains, locus YOR270C, strain vph1, stronger effect = lower value 1.04 | S. cerevisiae deletion strains, locus YOR290C, strain snf2, stronger effect = lower value 0.991 | S. cerevisiae deletion strains, locus YOR316C, strain cot1, stronger effect = lower value 0.994 | S. cerevisiae deletion strains, locus YPL051W, strain arl3, stronger effect = lower value 1.01 | S. cerevisiae deletion strains, locus YPL078C, strain atp4, stronger effect = lower value 1 | S. cerevisiae deletion strains, locus YPL106C, strain sse1, stronger effect = lower value 0.999 | S. cerevisiae deletion strains, locus YPL240C, strain hsp82, stronger effect = lower value 1 | S. cerevisiae deletion strains, locus YPL256C, strain CLN2, stronger effect = lower value 0.946 | S. cerevisiae deletion strains, locus YPR119W, strain clb2, stronger effect = lower value 0.99 | S. cerevisiae deletion strains, locus YPR141C, strain kar3, stronger effect = lower value 0.988 | S. cerevisiae deletion strains, locus YPR163C, strain tif3, stronger effect = lower value 0.999 | S. cerevisiae deletion strains, locus YPR167C, strain met16, stronger effect = lower value 0.993 | S. cerevisiae deletion strains, strain wtn01, stronger effect = lower value 0.96 | S. cerevisiae strains, strain wild type, stronger effect = lower value 0.983

From PubChem BioAssay AID1159580 (chemical genetic matrix, 2015)
